Only some compounds are listed: those with a hit (about 10% of all), similar ones and a draw of the others.
G9a block: blocks human histone lysine methyltransferase G9a; Q96KQ7; G9a H3K9 monomethylation, AlphaScreen, 2 h; Potency, µM (doses to about 102 µM), hits mostly inhibitors; 8.8% of 350,000 active; further: nearly all actives have a fitted effect of over 75% in size
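Methyltransferase reactions run at room temperature for 2 h (20 nM enzyme, 500 nM biotin-H3K9 peptide, 20 uM SAM) after a 15 min compound preincubation; product detected by AlphaScreen beads and anti-H3K9me1 antibody.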
HP1b chromo inh: HP1-beta chromodomain-methylated histone interaction inhibition; P83916; AlphaScreen HP1-beta / biotin-H3K9me3 peptide binding; Potency, µM (highest dose often 114 µM), usual class: inhibitors; 0.56% of 390,000 active; further: nearly all actives have a fitted effect of over 70% in size
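HP1-beta protein (50 nM final) preincubated 30 min at room temperature with biotinylated H3(1-18)K9me3 peptide (50 nM) in PBS pH 7.4, 0.01% Tween-20, then compound added for 30 min. AlphaScreen streptavidin donor/nickel chelate acceptor beads (10 ug/mL final), 30 min dark, luminescence read.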
CtBP-E1A blk: CtBP/E1A binding inhibition; AlphaScreen GST-E1A/His-CtBP binding, 1536-well; active compounds read low; activity change, % (concentration not given with the values); 0.49% of 340,000 active; in the data active means activity change below about -65%; inconclusive means mostly about -30% to -63%
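AlphaScreen with 125 nM GST-E1A and 125 nM His-CtBP (5X stocks) in Tris pH 8.0, 300 mM NaCl, BSA, Tween 20, TCEP. Compounds preincubated 2 h at 37 deg C, then glutathione donor/nickel acceptor beads added for 1 h at 37 deg C in dark.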
JMJD2A Tudor: blocks the human JMJD2A Tudor domain; AlphaScreen JMJD2A-Tudor / H3K4me3 peptide binding; Potency, µM (top dose mostly 114 µM), most hits filed as inhibitors; 4.4% of 390,000 active; AID 504339; further: nearly all actives have a fitted effect of over 50% in size
Six1-Eya2 blk: inhibitors of human Six1/Eya2 interaction | activity change, % (test concentration not listed) | 0.56% of 360,000 active | AID 651725 | Q15475+O00167 | AlphaScreen GST-Six1/His-Eya2 binding, biochemical; active compounds read low; in the data active means activity change below about -65%; inconclusive means mostly about -30% to -63%
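AlphaScreen luminescence read after one hour at 37 °C in darkness. Pin-transferred compounds met GST-Six1 and His-Eya2 protein (5X stock 250 nM/500 nM) plus glutathione donor and Ni-chelate acceptor beads (5X, 50 ug/mL).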
BAZ2B inh: BAZ2B (human) inhibition. 4.4% of 360,000 active. AID 504333. Potency, µM (highest dose often 114 µM), hits mostly inhibitors. AlphaScreen BAZ2B-H3K14Ac peptide displacement; further: nearly all actives have a fitted effect of over 60% in size
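Compounds, titrated to a top concentration of 110 uM, were incubated 30 min at room temperature with preformed BAZ2B/acetyl-K14 H3 peptide complex (50 nM each). Proximity signal was measured by AlphaScreen after 20 min with beads.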
Of the large screens only hits and unclear results are named; the others gave an inactive call. Unless noted, the call rests on the fitted dose curve; in most records, active means well fitted inhibition curve with a large enough effect; inconclusive means small, poorly fitted or top-dose-only effect; inactive means no such curve, though single readings can be large or run the other way.

Cc1noc(NS(=O)(=O)c2ccc(NC(=O)CSc3nc4ccccc4s3)cc2)c1C	G9a block 8.91µM, JMJD2A Tudor inconclusive
Cc1ccc(C(c2sc3ncnn3c2O)N2CCCCC2)cc1 (configuration not stated)	none
COc1cccc2c(SCC(=O)N/N=C/c3ccc(O)cc3O)cc(C)nc12	CtBP-E1A blk -66, Six1-Eya2 blk -79
CC1CCc2c(sc(NC(=O)COC(=O)C3CCCO3)c2C#N)C1 (configuration not stated)	none
COc1ccc2nc(C)cc(SCC(=O)N/N=C/c3ccc(O)cc3O)c2c1	CtBP-E1A blk -70, Six1-Eya2 blk -74
COc1cc(NC(=O)c2cc3sccc3n2C)cc(OC)c1	G9a block inconclusive, BAZ2B inh inconclusive
Cc1ccc(SCC(=O)c2ccc(CC(=O)O)s2)cc1	JMJD2A Tudor inconclusive, BAZ2B inh 50µM (no result: G9a block)
CCOC(=O)c1ccc(N2Cc3ccccc3C2)cc1O	G9a block inconclusive
CC(=O)c1ccc(NC(=O)CCc2nc3sc4c(c3c(=O)[nH]2)CCCC4)cc1	G9a block inconclusive, BAZ2B inh 56µM
COc1cccc(C2CC(=O)N3CN(c4cccc(Cl)c4C)CSC3=C2C#N)c1OC (configuration not stated)	G9a block 1.8µM, HP1b chromo inh inconclusive, JMJD2A Tudor 16µM, BAZ2B inh 25µM
Cc1ccccc1C(=O)N1CCc2c([nH]c3ccccc23)C1C(F)(F)F (configuration not stated)	G9a block inconclusive, HP1b chromo inh inconclusive, BAZ2B inh inconclusive
CC1(c2nnc(-c3cccc(Cl)c3)o2)CC(c2cccc([N+](=O)[O-])c2)=NO1 (configuration not stated)	G9a block 44.7µM, JMJD2A Tudor inconclusive
CCOC(=O)c1ccc(NC(=O)c2c(NCc3cc(OC)ccc3OC)sc3c2CCC3)cc1	G9a block 5µM (no result: CtBP-E1A blk, Six1-Eya2 blk)
COc1ccc(S(=O)(=O)NCC(c2ccco2)S(=O)(=O)c2cccs2)cc1F (configuration not stated)	none (no result: CtBP-E1A blk, Six1-Eya2 blk)
Cc1ccc(/C=N/N2CCN(C3c4ccccc4-c4ccccc43)CC2)s1	G9a block 79µM
NC(=O)C1CCN(C(=O)c2cccc(S(=O)(=O)N3CCc4ccccc4C3)c2)CC1	none
CCCCCCCCC1=NCCc2c1[nH]c1ccccc21	G9a block 45µM, JMJD2A Tudor 22µM, BAZ2B inh inconclusive
N#Cc1c(NCCCO)nc(-c2ccco2)c2c1CCCC2	G9a block 3.2µM
O=C(O)CCn1c(-c2ccccn2)nc2ccccc21	JMJD2A Tudor 22.4µM (no result: G9a block)
COc1ccc(OC)c(C2CC(=O)N3CN(c4cccc(Cl)c4C)CSC3=C2C#N)c1 (configuration not stated)	G9a block 1.4µM, HP1b chromo inh inconclusive, JMJD2A Tudor 18µM, BAZ2B inh 32µM
Cc1ccccc1C[C@H](C(=O)O)N1C(=O)c2ccc(C(=O)O)cc2C1=O	none (no result: HP1b chromo inh, CtBP-E1A blk, Six1-Eya2 blk)
CC(C)Oc1ccc(/C=N/NC(=O)c2ccc(N(Cc3ccccc3)S(C)(=O)=O)cc2)cc1	none
COc1ccc(NC(=O)C2CCC(CNS(=O)(=O)c3csc(C(N)=O)c3)CC2)cc1 (configuration not stated)	none (no result: CtBP-E1A blk, Six1-Eya2 blk)
O=S1(=O)NCC23CCC(CC21)O3 (configuration not stated)	none (no result: G9a block, CtBP-E1A blk, Six1-Eya2 blk, BAZ2B inh)
CCOC(=O)c1[nH]c2c(c1C)C(=O)CC(c1ccco1)C2 (configuration not stated)	G9a block inconclusive, JMJD2A Tudor 56µM, BAZ2B inh 45µM
Cc1c(C(=O)OCc2ccccc2)[nH]c2c1C(=O)CC(c1ccco1)C2 (configuration not stated)	G9a block inconclusive, HP1b chromo inh 71µM, JMJD2A Tudor 25µM, BAZ2B inh 50µM
Cc1cccc(NS(=O)(=O)c2ccc3c(c2)CC(C)N3C(=O)C2CCC2)c1C (configuration not stated)	none (no result: CtBP-E1A blk, Six1-Eya2 blk)
O=C(CN1C(=O)CC(c2ccco2)Sc2ccccc21)Nc1ccccc1F (configuration not stated)	G9a block inconclusive, JMJD2A Tudor inconclusive, BAZ2B inh inconclusive
Cc1ccc(C(=O)NC(=S)Nc2ccc(N3CCOCC3)cc2)c(C)c1	HP1b chromo inh inconclusive, JMJD2A Tudor inconclusive, BAZ2B inh 22µM (no result: G9a block)

Compound activity from PubChem.
